Reference: PubChem BioAssay (NCATS)
Inconclusive results are not listed. Entries that show only a call come without a potency. Values without a mark were called inactive. Activity calls are given as the source filed them. The call rests on the fitted dose curve; in most records, active means well fitted curve in the direction sought with a large enough effect; inconclusive means small, poorly fitted or top-dose-only effect, or another doubt; inactive means no such curve, though single readings can be large; an effect the other way counts as inactive or inconclusive.

What was measured:
[1] = target: Rap guanine nucleotide exchange factor 3 (Homo sapiens) (UniProt O95398); assay: Confirmatory qHTS for agonist of cAMP-regulated guanine nucleotide exchange factor 3 (EPAC1) (AID 1645881); details: EPAC1 Rap1B BODIPY-GDP exchange fluorescence; series mostly up to 154 µM;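 further: EPAC1 catalysed release of BODIPY-GDP from Rap1B seen as fluorescence loss; nearly all actives have a fitted effect of over 75% in size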
Chain of Rap guanine nucleotide exchange factor 3 (Homo sapiens) (O95398 whole entry, looked up): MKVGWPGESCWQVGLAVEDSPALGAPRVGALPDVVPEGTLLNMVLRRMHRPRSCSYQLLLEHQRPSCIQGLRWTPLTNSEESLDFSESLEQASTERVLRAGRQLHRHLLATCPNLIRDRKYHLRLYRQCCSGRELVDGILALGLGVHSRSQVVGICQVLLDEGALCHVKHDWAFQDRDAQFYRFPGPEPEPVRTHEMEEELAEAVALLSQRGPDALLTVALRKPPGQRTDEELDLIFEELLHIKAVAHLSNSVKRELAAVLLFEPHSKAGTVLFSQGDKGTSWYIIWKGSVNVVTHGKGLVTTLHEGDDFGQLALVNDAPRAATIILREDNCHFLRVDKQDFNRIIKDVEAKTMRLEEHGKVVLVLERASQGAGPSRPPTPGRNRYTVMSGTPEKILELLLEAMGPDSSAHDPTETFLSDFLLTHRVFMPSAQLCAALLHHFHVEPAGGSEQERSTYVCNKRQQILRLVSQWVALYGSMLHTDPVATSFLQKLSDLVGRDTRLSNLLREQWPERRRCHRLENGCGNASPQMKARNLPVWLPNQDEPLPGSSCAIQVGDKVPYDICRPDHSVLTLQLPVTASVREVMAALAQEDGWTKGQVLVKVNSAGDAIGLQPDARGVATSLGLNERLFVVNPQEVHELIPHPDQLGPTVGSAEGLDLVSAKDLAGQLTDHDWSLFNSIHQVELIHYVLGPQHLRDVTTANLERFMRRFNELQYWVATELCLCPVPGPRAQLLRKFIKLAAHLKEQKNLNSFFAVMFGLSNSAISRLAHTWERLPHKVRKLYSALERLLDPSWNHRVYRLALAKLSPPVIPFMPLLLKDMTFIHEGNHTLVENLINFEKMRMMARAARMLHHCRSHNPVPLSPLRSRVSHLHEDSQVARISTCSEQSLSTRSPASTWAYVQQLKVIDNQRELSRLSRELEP

[2] = target: Rap guanine nucleotide exchange factor 4 (Homo sapiens) (UniProt Q8WZA2); assay: Confirmatory qHTS for agonist of cAMP-regulated guanine nucleotide exchange factor 4 (EPAC2) (AID 1645884); details: EPAC2 GEF activity, Rap1B-BODIPY-GDP fluorescence; series mostly up to 154 µM;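 further: nucleotide exchange releases bodipy-GDP from Rap1 and this lowers its fluorescence; nearly all actives have a fitted effect of over 65% in size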
Chain of Rap guanine nucleotide exchange factor 4 (Homo sapiens) (Q8WZA2 whole entry, looked up): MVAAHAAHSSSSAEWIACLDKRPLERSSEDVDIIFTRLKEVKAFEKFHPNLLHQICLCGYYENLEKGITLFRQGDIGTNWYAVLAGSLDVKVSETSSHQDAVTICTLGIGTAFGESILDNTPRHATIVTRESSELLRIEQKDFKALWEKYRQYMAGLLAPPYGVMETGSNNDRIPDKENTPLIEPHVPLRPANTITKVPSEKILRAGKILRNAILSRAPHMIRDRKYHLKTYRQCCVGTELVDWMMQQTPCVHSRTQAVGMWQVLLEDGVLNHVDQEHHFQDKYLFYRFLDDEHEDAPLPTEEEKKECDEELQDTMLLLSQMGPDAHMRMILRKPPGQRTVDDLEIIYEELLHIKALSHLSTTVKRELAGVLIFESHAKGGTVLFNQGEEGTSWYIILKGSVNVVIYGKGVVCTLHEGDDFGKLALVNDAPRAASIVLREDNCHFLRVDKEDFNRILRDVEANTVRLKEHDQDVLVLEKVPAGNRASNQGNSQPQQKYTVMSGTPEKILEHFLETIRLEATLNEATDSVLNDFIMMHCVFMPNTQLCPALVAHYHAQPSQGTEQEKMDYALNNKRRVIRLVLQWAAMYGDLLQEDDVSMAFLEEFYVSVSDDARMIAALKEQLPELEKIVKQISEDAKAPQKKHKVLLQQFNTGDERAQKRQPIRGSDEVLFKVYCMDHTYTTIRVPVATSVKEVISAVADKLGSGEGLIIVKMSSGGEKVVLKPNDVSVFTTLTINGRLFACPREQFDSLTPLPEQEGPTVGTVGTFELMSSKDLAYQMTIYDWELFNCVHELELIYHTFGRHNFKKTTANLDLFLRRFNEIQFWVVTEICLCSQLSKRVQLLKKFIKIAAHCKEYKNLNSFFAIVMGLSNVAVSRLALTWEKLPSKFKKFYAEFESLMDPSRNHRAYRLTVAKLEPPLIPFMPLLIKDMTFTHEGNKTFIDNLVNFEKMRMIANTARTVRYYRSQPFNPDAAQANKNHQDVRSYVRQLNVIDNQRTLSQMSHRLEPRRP

[3] = target: Rap guanine nucleotide exchange factor 4 (Homo sapiens) (UniProt Q8WZA2); assay: Confirmatory qHTS for antagonist of cAMP-regulated guanine nucleotide exchange factor 4 (EPAC2) (AID 1645885); details: EPAC2 Rap1B-BODIPY-GDP exchange fluorescence, biochemical; series mostly up to 12.7 µM; further: nearly all actives have a fitted effect of over 25% in size; further: potency means the concentration at half of the fitted maximal effect
[4] = target: Rap guanine nucleotide exchange factor 3 (Homo sapiens) (UniProt O95398); assay: Counterscreen qHTS for antagonist of cAMP-regulated guanine nucleotide exchange factor 3 (EPAC1) (AID 1645888); details: Rap1B-BODIPY-GDP nucleotide exchange, fluorescence; series mostly up to 154 µM; further: potency means the concentration at half of the fitted maximal effect;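 on activity change, negative = inhibition: fluorescence loss as bound BODIPY-GDP is released from Rap1B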
Outline: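 Rap1B-BODIPY-GDP 250 nM + GDP 50 uM; cpds 7-pt, final 9.74 nM–152 uM (activator mode) or from 7.32 nM upwards (inhibitor mode); RT; FI 480/540 nm at 5 and 30 min, then ± cAMP, reread.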

Row | SMILES | Potency [1] | Potency [2] | Potency [3] | Potency [4] | activation [2] | activity change, negative = inhibition [4] | outcome [3]
1 | Cc1cc(C)nc(NS(=O)(=O)c2ccc(NC(=O)CN3C(=O)S/C(=C\c4ccccc4)C3=O)cc2)n1 | inactive | inactive | inactive | inactive |  |  | 
2 | COc1cc(OC)cc(C(=O)Nc2ccc(NC(=O)c3ccco3)c(Cl)c2)c1 | inactive | inactive | inactive | inactive |  |  | 
3 | N#C/C(=C/C1=C(N2CCOCC2)C(=C/c2cccc([N+](=O)[O-])c2)/CC1)C(=O)Nc1ccccc1F | inactive |  | inactive |  | 1.67% [at 17.1 µM, percent relative to cAMP agonist control] | -3.26% [at 30.8 µM] | 
4 | Cc1ccc(C(C[N+](=O)[O-])c2c(-c3ccccc3O)[nH][nH]c2=O)cc1 (stereo not drawn) | inactive |  | 3.38 µM (active) |  | 3.05% [at 17.1 µM, percent relative to cAMP agonist control] | -0.345% [at 30.8 µM] | 
5 | O=C(NCc1ccc2c(c1)CCN2C(=O)c1ccccc1)Nc1cccc(C(F)(F)F)c1 | inactive | inactive | inactive | inactive |  |  | 
6 | O=c1nc(/C=C/c2cccn2-c2ccc([N+](=O)[O-])cc2)cc(C(F)(F)F)[nH]1 | inactive | inactive | inactive | inactive |  |  | 
7 | CCOc1ccccc1Oc1ncnc2c1oc1ccccc12 | inactive | inactive |  | inactive |  |  | inactive [at 12.7 µM]
8 | CCc1nc2c(OCc3ccc(C(F)(F)F)cc3)cccn2c1N(C)C(=O)C(C)C | inactive |  | inactive |  | -0.706% [at 17.1 µM, percent relative to cAMP agonist control] | -5.96% [at 30.8 µM] | 
9 | O=C(Nc1sc2c(c1C(=O)O)CCCC2)c1ccc(Cl)cc1 | inactive |  | inactive |  | 1.39% [at 17.1 µM, percent relative to cAMP agonist control] | -8.59% [at 30.8 µM] | 
10 | O=C(Nc1ccc(S(=O)(=O)Nc2nccs2)cc1)c1cc(-c2ccccn2)nc2ccccc12 | inactive |  | inactive |  | 4.2% [at 17.1 µM, percent relative to cAMP agonist control] | -7.32% [at 30.8 µM] | 
11 | COCOCCn1cc(CN2CCS(=O)(=O)N(Cc3ccc(-c4ccccc4)cc3)C(CC(C)C)C2=O)nn1 (stereo not drawn) | inactive |  | 3.01 µM (active) |  | 4.12% [at 17.1 µM, percent relative to cAMP agonist control] | -6.67% [at 30.8 µM] | 
12 | Cc1ccc(/C=C(\C#N)C(=O)Nc2cccc3ncccc23)o1 | inactive | inactive | inactive | inactive |  |  | 
13 | CCOC(=O)c1c(NC(=O)CSc2nnnn2-c2ccccc2OCC)sc2c1CC(C)(C)NC2(C)C | inactive |  | inactive |  | 5.6% [at 17.1 µM, percent relative to cAMP agonist control] | -5.37% [at 30.8 µM] | 
14 | COc1ccc(C2C=C(c3ccc(Br)cc3)Nc3nnnn32)c(OC)c1 (stereo not drawn) | inactive | inactive | inactive | inactive |  |  | 
15 | O=C1c2cccc3cc([N+](=O)[O-])cc(c23)C(=O)N1/N=C/c1ccc(O)cc1O | inactive | inactive | inactive | inactive |  |  | 
16 | O=C(N/N=C/c1coc2ccc(Cl)cc2c1=O)c1cc(O)cc(O)c1 | inactive | inactive | inactive | inactive |  |  | 
17 | O=C(Nc1cccc(Cl)c1)Nc1ccccc1NS(=O)(=O)c1cccs1 | inactive |  | inactive |  | 0% [at 17.1 µM, percent relative to cAMP agonist control] | -19.4% [at 30.8 µM] | 
18 | CC(C)CC(NS(=O)(=O)OCC(Cl)(Cl)Cl)c1ccccc1 (stereo not drawn) | inactive |  | inactive |  | 5.17% [at 17.1 µM, percent relative to cAMP agonist control] | -22.9% [at 30.8 µM] | 
19 | CCOc1cc(CNCCSc2nnnn2C)ccc1OCc1ccc(Cl)cc1Cl | inactive | inactive | 4.26 µM (active) | 63.1 µM (active) |  |  | 
20 | C=C(C)COc1ccc(-c2[nH]ncc2-c2ccccc2OC)c(O)c1 | inactive |  | inactive |  | 16.3% [at 17.1 µM, percent relative to cAMP agonist control] | 6.08% [at 30.8 µM] | 
21 | Nc1c2c(=O)[nH]c(O)cc2nn1-c1ccccc1 | inactive | inactive | inactive | inactive |  |  | 
22 | COCCCNC(=O)C[C@@H]1C[C@@]2(C(=O)OC)CCCCC=C2N(Cc2cccc3ccccc23)C1=O | inactive |  | inactive |  | 3.32% [at 17.1 µM, percent relative to cAMP agonist control] | -43.8% [at 30.8 µM] | 
23 | CCc1nc2sc3ccccc3c(=O)c2c(=O)n1Cc1ccco1 | inactive | inactive | 75.7 µM (active) | inactive |  |  | 
24 | O=S(=O)(c1ccc2c(c1)C(O)c1ccccc1CC2)C(F)(F)F (stereo not drawn) | inactive | inactive | inactive | inactive |  |  | 

Row | SMILES | Potency [1] | Potency [2] | Potency [3] | Potency [4] | activation [2] | activity change, negative = inhibition [4] | outcome [3]
25 | CC(C)c1ccc(/C=C/C(=O)Nc2ccc(CN3CCOCC3)cc2)cc1 | inactive | inactive | 95.3 µM (active) | inactive |  |  | 
26 | CCc1nc2c(OCCC3CCCCC3)cccn2c1N(C)C(=O)c1ccc(C)cc1 | inactive | inactive | inactive | inactive |  |  | 
27 | CCn1c(SCC(=O)N/N=C/C=C\c2ccco2)nc2ccccc21 | inactive | inactive | inactive | inactive |  |  | 
28 | COc1ccc(/C=C2\C(=O)NC(=S)N2C(=O)c2ccc(F)cc2)cc1 | inactive | inactive | inactive | inactive |  |  | 
29 | CC(=O)Nc1ccc(N(C(=O)Cn2nnc3ccccc32)C(C(=O)NC2CCCC2)c2ccc(O)c(O)c2)cc1 (stereo not drawn) | inactive | inactive | 95.3 µM (active) | inactive |  |  | 
30 | O=C1C=C(Nc2cccc3cccnc23)c2ccccc2C1=O | inactive | inactive | inactive | inactive |  |  | 
31 | Cc1noc(C)c1COc1ccccc1C(=O)NC(C)c1ccc(Cl)cc1 (stereo not drawn) | inactive | inactive | 33.8 µM (active) | inactive |  |  | 
32 | CCc1nc2c(OCc3ccc(OC(F)F)cc3)cccn2c1N(C)C(=O)c1cccs1 | inactive | inactive | inactive | inactive |  |  | 
33 | CCCC(=O)OC1CC(C)N(C(=O)c2ccccc2)c2ccc(C)cc21 (stereo not drawn) | inactive |  | 3.38 µM (active) |  | -2.84% [at 17.1 µM, percent relative to cAMP agonist control] | -2.85% [at 30.8 µM] | 
34 | Cc1ccc(C(NC(=O)C2CCN(Cc3ccc(Cl)c(Cl)c3)CC2)c2ccccn2)cc1 (stereo not drawn) | inactive | inactive | inactive | inactive |  |  | 
35 | C/C(=N\NC(=O)c1ccc(O)cc1)c1cccc(NC(=O)c2ccc(Cl)cc2)c1 | inactive | inactive | inactive | inactive |  |  | 
36 | CC(C)CCn1c(Oc2ccccc2Cl)nc2c1c(=O)n(C)c(=O)n2C | inactive | inactive | inactive | inactive |  |  | 
37 | CCCc1nc2ccc(C(=O)OC)cn2c1Cc1ccc(C)cc1 | inactive | inactive | inactive | inactive |  |  | 
38 | O=S(=O)(NCC(c1cccnc1)N1CCN(c2ccccc2F)CC1)c1cccs1 (stereo not drawn) | inactive |  | inactive |  | 0% [at 17.1 µM, percent relative to cAMP agonist control] | -13.6% [at 30.8 µM] | 
39 | O=S(=O)(Nc1cc(Sc2ncn[nH]2)c(O)c2ccccc12)c1ccccc1 | inactive |  | inactive |  | 4.4% [at 17.1 µM, percent relative to cAMP agonist control] | 3.32% [at 30.8 µM] | 
40 | CCc1ccc(C(c2ccccc2)c2c(C)[nH]c3ccccc23)s1 (stereo not drawn) | inactive | inactive | inactive | inactive |  |  | 
41 | Cc1ccc(C(=O)c2cn(Cc3cccc(C)c3)c3nc(C)ccc3c2=O)cc1 | inactive | inactive | inactive | inactive |  |  | 
42 | Cc1ccc(N=Cc2c(O)c3ccccc3n(C)c2=O)cc1 | inactive | inactive | inactive | inactive |  |  | 
43 | Cc1cccc(NC(=O)CN2C(=O)N/C(=C\c3ccccc3OCc3ccc(C(=O)O)cc3)C2=O)c1 | inactive | inactive | inactive | inactive |  |  | 
44 | O=C(/C=C/c1ccco1)Nc1nc(-c2ccccn2)cs1 | inactive | inactive | inactive | inactive |  |  | 
45 | NC(=O)c1c(NC(=O)CN2CCN(S(=O)(=O)c3ccccc3)CC2)sc2c1CCC2 | inactive | inactive | inactive | inactive |  |  | 
46 | Cc1cc(C)cc(-n2ccnc2SCC(=O)Nc2ccc3c(c2)OCO3)c1 | inactive | inactive | inactive | inactive |  |  | 
47 | CCn1c2c(c3cc(Cl)ccc31)CCCC2=O | inactive | inactive | inactive | inactive |  |  | 
